Compounds with a hit are over-represented: about 5.2% of the library has one in this group of screens.
GRIN3A LBD mod: modulates the human NR3A ligand-binding domain; Tm shift relative to glycine control, % at 25 µM; NR3A LBD differential scanning fluorimetry, Tm shift; 0% = protein alone, 100% = glycine-bound protein; actives 2.5% (n = 340,000); AID 1259313;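 active = melting temperature shift of at least 10% of the positive control shift, at one fixed dose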
SKN-1 block: inhibitors of C. elegans SKN-1; actives 0.49% (n = 360,000); C. elegans VP596 Pgst-4::GFP/RFP ratio, acrylamide-induced, 24 h; inhibition, % at 21.8 µM;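 active = interference check ratio from 0.5 to 1.5 plus GFP to RFP signal ratio inhibition reaching or exceeding a fixed threshold, cut at about 30% in these data, passing the limit was not always enough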
SMARCA2 act: increases SMARCA2 function in MMTV reporter cells | MG213 cells, MMTV-luciferase reporter, dexamethasone, overnight | activation, % at 9.1 µM | actives 1% (n = 370,000) | AID 652017; in the data active = activation above about 7.8%;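 also: 0% = vehicle wells and 100% = reference activator wells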
esBAF inh: SWI/SNF esBAF complex inhibition | AID 602393 | actives 2% (n = 350,000) | reporter increase, % at 12.5 µM | mouse ES cells, Bmi1-luciferase knock-in reporter, 24 h; 100% = twice the neutral-well signal; in the data active = activation above about 40%; inconclusive = no clear call, values can overlap the other calls;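 also: 0% = median of the plate's neutral control wells and 100% = double that signal; a rise in the Bmi1 reporter signal indicates esBAF inhibition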
NadD inh: blocks S. aureus nicotinate mononucleotide adenylyltransferase; purified NadD enzyme, colorimetric absorbance read-out; inhibition, % at 20 µM; actives 0.78% (n = 360,000); in the data active = inhibition above about 26%
Vif inh: HIV Vif inhibition | HEK293T cells, Vif self-association by quenched fluorescence, imaging, 24 h | inhibition, % at 7.49 µM | actives 0.35% (n = 340,000); in the data active = inhibition above about 50%, passing the limit was not always enough; inconclusive = no clear call, values can overlap the other calls; inactive = below about 31%
SMARCA2 conf: confirmation of SMARCA2 (BRM) function activators | shares compounds with SMARCA2 act | MG213 cells, MMTV-luciferase with dexamethasone, luminescence, overnight; MG213 cells expressing E1A, Rb sequestered; DMSO wells 0%, reference activator 100% | activation, % at 9.1 µM | actives 30% (n = 3,500);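 active = activation above its plate's cutoff, the mean activation of tested wells plus 3 SD, cut at about 7.9% in these data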
VP16 Luc act: activates GAL4-VP16 luciferase, flagging SMARCA2 activator hits | shares compounds with SMARCA2 act | HEK293 GAL4-VP16 pG5luc reporter, luciferase luminescence; scaled: DMSO wells 0%, SAHA wells 100% | activation, % at 9.1 µM | actives 41% (n = 3,500) | AID 686939;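 active = activation above the solvent-only control well mean plus 3 SD, averaged across control plates, cut at about 5.2% in these data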
* hit, by the source's call; ? = inconclusive; . = not tested or not shown; ! = not active in a repeat.

SMILES | GRIN3A LBD mod | SKN-1 block | SMARCA2 act | esBAF inh | NadD inh | Vif inh | SMARCA2 conf | VP16 Luc act
COCC1CCN(Cc2nc(COc3ccccc3)no2)C1 (centres undefined) | -1 | -9 | 8.3* | -1 | -1 | 3 | -3 | 1
COCCNC(=S)Nc1ccc(N2CCOCC2)c(S(=O)(=O)Nc2ccccc2OC)c1 | -8 | -13 | 16* | -1 | -1 | -2 | 6 | -1
Cc1cccc(C(=O)N[C@H](C(=O)Nc2ncc(C)s2)C(C)C)c1 | 1 | 3 | 27* | . | -5 | 5 | 26* | 0
Cc1cc2nc(-c3cccc(Cl)c3)c(Cc3ccsc3)n2c(C)c1Br | . | -2 | -1 | . | 17 | . | . | .
C/C(NC(=O)c1ccccc1)=C1/C(=O)CC2C1C2(C)C (centres undefined) | 0 | 4 | 8.0* | 52* | -2 | 3 | 19* | 5
C[C@@H]1CCCCO[C@@H](CN(C)C(=O)NC2CCCCC2)[C@H](C)CN([C@@H](C)CO)C(=O)c2cc(NC(=O)c3ccncc3)ccc2O1 | . | . | . | 11 | . | . | . | .
Cc1ccc(/C=C(\CCC(=O)O)c2nc3ccccc3s2)cc1[N+](=O)[O-] | 2 | 13 | -1 | . | 6 | 5 | . | .
Cc1ccc(NC(=O)CN(C)C(=O)Cn2nnc(-c3ccccc3C)n2)cc1 | -3 | 11 | 1 | -8 | -5 | -11 | . | .
CC(=O)Nc1ccc2nc(-c3ccccc3)cn2c1 | -2 | 7 | 8.8* | . | -1 | -4 | 9.4* | 7.6*
COC(=O)CCCC1=CC2=CC(=O)C(C)(OC(=O)c3cccs3)C(=O)C2=CN1Cc1ccccc1 (centres undefined) | 2 | -3 | 0 | -6 | 8 | -4 | . | .
O=C(CN=C1NC(=O)C(c2ccccc2)(c2ccccc2)N1)NCc1ccc(F)cc1 | -4 | 10 | -3 | . | 1 | -1 | . | .
Cc1noc(C)c1S(=O)(=O)Nc1ccc2c(c1)CC(=O)N([C@@H](C)CO)C[C@H](C)[C@H](CN(C)S(=O)(=O)c1ccc(F)cc1)O2 | . | . | . | -1 | . | . | . | .
CN(C)CC(=O)Nc1ccc2c(c1)[C@@H]1C[C@@H](CC(=O)N3CCCCC3)O[C@H](CO)[C@@H]1O2 | . | . | . | -2 | . | . | . | .
C[C@@H]1CCCCO[C@H](CN(C)C(=O)Nc2ccc(F)cc2)[C@H](C)CN([C@H](C)CO)C(=O)c2cc(NS(=O)(=O)c3ccccc3)ccc2O1 | . | . | . | 4 | . | . | . | .
O=C(NC(=O)c1ccccc1)Nc1ccccc1 | 10 | -11 | 2 | -50 | -9 | 2 | . | .
Cc1ccsc1/C=N/NC(=O)c1ccccn1 | -3 | 10 | 2 | . | -7 | -2 | . | .
Cc1cc(C)nc(Nc2n[nH]c(-c3ccccc3C)n2)n1 | -1 | 9 | 6 | . | -5 | -6 | . | .
O=C1NC(=S)S/C1=C\C=C\c1ccc([N+](=O)[O-])o1 | 4 | 11 | 24* | . | 24 | -3 | -16 | 3
CCCC(CCC)C(=O)O | -2 | 4 | 8.1*! | 3 | 0 | -4 | -1 | 0
C[C@H]1CN([C@@H](C)CO)C(=O)Cc2cc(NS(=O)(=O)c3ccc(Cl)cc3)ccc2O[C@@H]1CN(C)S(=O)(=O)c1ccc(F)cc1 | . | . | . | 4 | . | . | . | .
C[C@H](CO)N1C[C@H](C)[C@H](CN(C)C(=O)Cc2cccnc2)Oc2ncc(/C=C/c3ccccc3)cc2C1=O | . | . | . | 3 | . | . | . | .
C[C@H](CO)N1C[C@H](C)[C@H](CN(C)Cc2cccc3c2OCCCO3)OCc2cn(nn2)CCCC1=O | . | . | . | 4 | . | . | . | .
CC(N=c1ccccn1C(=O)Nc1ccc(F)cc1)c1ccco1 (centres undefined) | 1 | 6 | -1 | 2 | -6 | -1 | . | .
COc1ccc(NC(=O)c2sc3nc(C)cc(C)c3c2N)cc1 | 2 | -6 | 6 | ? | 3 | -4 | . | .
CC(C(=O)N1CCN(C(=O)c2ccco2)CC1)n1sc2ccccc2c1=O (centres undefined) | -2 | -3 | 0 | 3 | 0 | -3 | . | .
SMILES | GRIN3A LBD mod | SKN-1 block | SMARCA2 act | esBAF inh | NadD inh | Vif inh | SMARCA2 conf | VP16 Luc act
CN(C)C(=O)C[C@H]1CC[C@@H]2[C@H](COC[C@@H](O)CN2CC2CCCC2)O1 | . | . | . | -7 | . | . | . | .
O=C(O)c1ccc(N/N=C/C=C/c2ccccc2)cc1 | 4 | 7 | 8.0* | 37 | -8 | -1 | 4 | 17*
COc1ccccc1CNC(=O)c1ccccc1NC(=O)C1=C(C)OCCS1 | -2 | -5 | 8.1* | 0 | -3 | 3 | 2 | 1
CNc1nc(N)c([N+](=O)[O-])c(Nc2cccc(Cl)c2)n1 | -4 | 7 | 8.3* | . | -3 | 9 | 5 | 2
Clc1ccccc1-c1nnc(-c2cccnc2)o1 | 5 | 6 | 5 | 37 | -8 | -5 | . | .
COc1cc(C=NN=c2sc3ccccc3n2C)ccc1OCCO | . | . | 11* | . | . | . | 10* | 12*
O=C(/C=C/c1ccco1)Nc1ccc(CN2CCOCC2)cc1 | 0 | 14 | 9.4* | 15 | 0 | 18 | 9.2* | 11*
Cc1c(C(N)=O)sc2nc(-c3ccccc3)cn12 | -3 | 19 | 9.9* | 28 | 4 | -3 | 5 | 13*
COc1cc2c(C#CCCO)c(-c3ccsc3)oc(=O)c2cc1OC | 0 | 0 | 9.3* | -13 | -11 | . | 11* | 2
O=C(CCn1nnc(-c2cccs2)n1)N1CCCCC1 | . | . | 9.0* | . | . | . | 3 | -1
Cc1ccc(NC(=O)Cc2noc3ccccc23)nc1 | -4 | -2 | 9.3* | . | -4 | -1 | 7 | 3
O=C(Oc1ccc2ccccc2c1Cl)N1CCCCCC1 | 1 | -2 | 9.3* | . | -7 | -9 | 5 | 24*
COc1ccc(NC(=O)CSc2nnnn2-c2ccc(OC)cc2)cc1 | 6 | -14 | -5 | . | -7 | 1 | . | .
O=C(C[C@@H]1CC[C@@H]2[C@H](COC[C@@H](O)CN2Cc2cccc(C(F)(F)F)c2)O1)NCc1ccc(F)cc1 | . | . | . | 3 | . | . | . | .
CC(=O)c1c(C)[nH]c(C(=O)CSc2ccc(F)cc2)c1C | 1 | -2 | -2 | . | -5 | -18 | . | .
CC(C1=CCCCC1)c1cnn(C)c1 (centres undefined) | . | . | 9.4* | . | . | . | -1 | -1
O=[N+]([O-])c1ccc(N=Nc2ncc[nH]2)cc1 | -4 | 9 | 8.0* | -51 | -2 | 17 | -14 | 6.9*
CC(O)CN=c1cc(-c2ccccc2)oc2ccc(Cl)cc12 (centres undefined) | 0 | 17 | 8.4* | -9 | -1 | -9 | 18* | 13*
COCC(=O)N(C)C[C@H]1Oc2ncc(C#Cc3ccccc3)cc2C(=O)N([C@H](C)CO)C[C@H]1C | . | . | . | 4 | . | . | . | .

From PubChem BioAssay
